Source: PubChem BioAssay (NCI)
About 83,000 compounds went through this panel and 20% of them were active in at least one assay; those are over-represented in the sample as a whole.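 Interpretation: 100, growth as untreated; towards 0, rising growth inhibition; 0, no net growth; 0 to -100, cell death. Compounds scoring below 10 were considered active.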 The source made the active and inactive calls.

What follows are molecules tested on MDA-MB-231 breast (assay: NCI-60 one-dose screen, 48 h (100 = growth as untreated, 0 = no growth, -100 = all killed)). Conditions: 10 µM unless noted.
With COc1cc(C2CC(C3C(=O)N(C)C(=O)N(C)C3=O)=NN2C=O)cc(OC)c1OC (stereo not given) the growth was 103% (inactive).
In the case of C=C1CCC2C3(C)COC(c4ccccc4)OC3CCC2(C)C1C/C=C1/C(=O)OCC1OC(C)=O (stereo not given), the growth is reported as 94.9% (inactive).
Clc1ccc(C2=NN(c3ccc(Cl)cc3)C(c3cccc(Nc4ccnc5cc(Cl)ccc45)c3)C2)cc1 (stereo not given) was tested, and the growth was 84.5% (inactive).
CC(=O)N1N=C(c2ccc(Nc3nc(NCCO)nc(NCCO)n3)cc2)CC1c1ccc(Cl)cc1 (stereo not given) was tested, and the growth was 92.5% (inactive).
For O=C(c1ccccc1)c1ccc(Oc2ccc([N+](=O)[O-])cc2[N+](=O)[O-])cc1, the growth was 89.5% (inactive).
For O=C(C(=O)N1CCOCC1)c1cn(CCCn2cc(C(=O)C(=O)N3CCOCC3)c3ccccc32)c2ccccc12, the growth was 93.4% (inactive).
CC(C)CC1NC(=O)C(CCCN)NC(=O)C(C(C)C)NC(=O)C2CCCN2C(=O)C(Cc2ccccc2)NC(=O)C(CC(C)C)NC(=O)C(CCCN)NC(=O)C(C(C)C)NC(=O)C2CCCN2C(=O)C(Cc2ccccc2)NC1=O (stereo not given) was tested, and the growth was -54.4% (active).
Cc1csc(C#Cc2cncc(O)c2)n1 was tested, and the growth was 107% (inactive).
COc1cc(/C=C/C(=O)C(C(=O)/C=C/c2ccc(OC(=O)CCNC34CC5CC(CC(C5)C3)C4)c(OC)c2)C(=O)CCNC23CC4CC(CC(C4)C2)C3)ccc1OC(=O)CCNC12CC3CC(CC(C3)C1)C2 (stereo not given) was tested, and the growth was 13.3% (inactive).
For C/C=C(/C(=C/C)c1ccc(O)cc1)c1ccc(O)cc1, the growth was 49.1% (inactive).
With COc1cc(/C=C/C(=O)CC(=O)/C=C/c2ccc(OC(=O)CCNC34CC5CC(CC(C5)C3)C4)c(OC)c2)ccc1OC(=O)CCNC12CC3CC(CC(C3)C1)C2 the growth was 52.4% (inactive).
For Oc1c(Cl)cc(Cl)c(Cl)c1Cc1c(O)c(Cl)cc(Cl)c1Cl, the growth was -13.5% (active).
For COc1cc(C2CC(c3ccc(C)cc3)=NN2C=O)ccc1OCCN(C)C (stereo not given), the growth was 97.2% (inactive).
NS(=O)(=O)c1cc(C2(O)NC(=O)c3ccccc32)ccc1Cl (stereo not given) was tested, and the growth was 112% (inactive).
For CCn1cnc(C[C@H](NC(=O)[C@H](CCCCNC(=O)Nc2cc(C(F)(F)F)cc(C(F)(F)F)c2)NC(=O)Nc2cc(C(F)(F)F)cc(C(F)(F)F)c2)C(=O)OC)c1, the growth was -100% [100 µM] (active).
With CS(=O)(=O)N1CCN(Cc2cc3nc(-c4cccc5[nH]ncc45)nc(N4CCOCC4)c3s2)CC1 (tested in a mixture with another compound) the growth was 42.9% (inactive).
CN(C)c1ccc(-c2nc3ncc(Br)cc3o2)cc1 was tested, and the growth was 90.2% (inactive).
COc1ccc(-c2cc(-c3nnc(SCC(=O)Nc4ccc(C(C)=O)cc4)n3-c3ccccc3)c3ccccc3n2)cc1OC was tested, and the growth was 105% (inactive).
For Nc1nc(NC2CC2)c2ncn(C3C=CC(CO)C3)c2n1 (stereo not given), the growth was 98.5% (inactive).
For C[C@]12CCC(=O)C=C1CC[C@H]1[C@@H]3C[C@@H](O)[C@](O)(C(=O)CO)[C@@]3(C)C[C@H](O)[C@@]12F, the growth was 102% (inactive).
With NS(=O)(=O)c1cc2c(cc1Cl)NC=NS2(=O)=O the growth was 113% (inactive).
In the case of COc1cnc2c(c1)C(=O)c1c-2n(CCCn2ccnc2)c(=O)c2cc(F)ccc12, the growth is reported as 5.66% (active).
In the case of NC(=O)c1cc(Br)cc(Br)c1NS(=O)(=O)c1ccccc1, the growth is reported as 88.1% (inactive).
For CN(C)c1ccc(-n2nc3ccccc3n2)cc1, the growth was 85.4% (inactive).
For CC1CN(C2CCCCC2)C(=O)NC1=O (stereo not given), the growth was 104% (inactive).
O=C1C=CC(=O)N1c1ccccc1N1C(=O)C=CC1=O was tested, and the growth was 92.6% (inactive).
With Cc1n(Cc2ccc3ccccc3c2)c2ccccc2[n+]1Cc1ccc2ccccc2c1 the growth was -83.6% (active).
C[C@H]1O[C@@H](O[C@H]2[C@@H](O)C[C@H](O[C@H]3[C@@H](O)C[C@H](O[C@H]4CC[C@]5(C)C6C[C@@H](O)[C@]7(C)[C@@H](C8=CC(=O)OC8)CC[C@]7(O)C6CC[C@@H]5C4)O[C@@H]3C)O[C@@H]2C)C[C@H](O)[C@@H]1O (stereo not given in full) was tested, and the growth was -83.6% (active).
O=C(CNc1ccc2c(c1)C(=O)c1ccccc1C2=O)Nc1ccc2c(c1)C(=O)c1ccccc1C2=O was tested, and the growth was -27.7% (active).
For Cc1sc2nc(N3CCCCC3)[nH]c(=O)c2c1C, the growth was 99.4% (inactive).
In the case of NC(=NCCCCCCN=C(N)/N=C(\N)Nc1ccc(Cl)cc1)/N=C(\N)Nc1ccc(Cl)cc1, the growth is reported as 0.0954% (active).
With COc1cc(NC(=O)NCc2ccco2)ccc1-c1ccc(NC(=O)NCc2ccco2)cc1OC the growth was 43.2% (inactive).
For CSc1nc(Nc2ccc(S(=O)(=O)Nc3ccon3)cc2)c(C#N)c(-c2ccc(Cl)cc2)n1, the growth was 102% (inactive).
With COP(=O)(OC)C(c1ccc(O)cc1)(c1ccc(O)cc1)c1ccc(O)cc1 the growth was 93.7% (inactive).
With C=C1CCC2C(C)(COC(=O)CC)C(OC(=O)CC)CCC2(C)C1C/C=C1/C(=O)OCC1OC(=O)CC (stereo not given) the growth was -29.6% (active).
For Cc1cnc2nc(-c3ccc(N(C)C)cc3)cn2c1, the growth was 107% (inactive).
With Cc1ccc2nc3c(n2c1)C(=O)C(=O)c1ccccc1-3 the growth was -48.8% (active).
In the case of CC(C)=CCCC(C)c1ccc(C)c2c1OCN(CC1CCNCC1)C2 (stereo not given), the growth is reported as 68.8% (inactive).
For CCOc1cc(/C=C/C(=O)C(C(=O)/C=C/c2ccc(OC(=O)CNc3nc4ccccc4[nH]3)c(OCC)c2)C(=O)CNc2nc3ccccc3[nH]2)ccc1OC(=O)CNc1nc2ccccc2[nH]1, the growth was -16.3% (active).
With COc1ccc(C(=O)/C=C/c2cccc(Nc3ccnc4cc(Cl)ccc34)c2)cc1 the growth was 13.7% (inactive).
